{
  "source": "the supplement of paper PMC11577813",
  "about": "“Eurasian spruce bark beetle detects lanierone using a highly expressed specialist odorant receptor, present in several functional sensillum types” (BMC Biology, 2024)",
  "experiment_in_all_cases": "net action potential response of A-neuron (blank-subtracted) (spikes/s (Hz)); higher = stronger excitation",
  "details_in_all_cases": "10 µg on filter paper; neuron: A neuron (large spike amplitude)",
  "key": {"[1]": {"system": "(+)-isopinocamphone A-neuron OSN class", "summary_of_the_method": "(§1)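 Spikes were counted in AutoSpike for the large-amplitude A-neuron or the small-amplitude B-neuron, using 0.5 s windows across 1–4 sensilla. Responses were reported as spikes/s after subtraction of the pre-stimulus count and of the blank, averaged across sensilla. The recordings came from one fixed antenna of live lab-reared adult Ips typographus via tungsten electrodes under a humidified, charcoal-filtered airstream of 1.8 L/min, with each compound given as 10 μg in paraffin oil on filter paper in a pipette, pulsed for 0.5 s at 0.3 L/min.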"}, "[2]": {"system": "(5S,7S)-trans-conophthorin A-neuron OSN class", "summary_of_the_method": "as §1"}, "[3]": {"system": "myrcene A-neuron OSN class", "summary_of_the_method": "as §1"}, "[4]": {"system": "p-cymene A-neuron OSN class", "summary_of_the_method": "as §1"}},
  "note": "± gives the standard deviation of the averaged measurements.",
  "data": [
    {"smiles": "Cc1ccccc1", "note": "[Toluene]", "values": [
      {"measurement": "net action potential response", "setting": "[1]", "result": "0.667 ± 3.1"},
      {"measurement": "net action potential response", "setting": "[2]", "result": "4 ± 2.3"},
      {"measurement": "net action potential response", "setting": "[3]", "result": 6},
      {"measurement": "net action potential response", "setting": "[4]", "result": "2 ± 4"}
    ]},
    {"smiles": "C=CCc1ccc(OC)cc1", "note": "[Estragole]", "values": [
      {"measurement": "net action potential response", "setting": "[1]", "result": "-1.33 ± 1.1"},
      {"measurement": "net action potential response", "setting": "[2]", "result": "-0.5 ± 6.6"},
      {"measurement": "net action potential response", "setting": "[3]", "result": -2},
      {"measurement": "net action potential response", "setting": "[4]", "result": "9.33 ± 7"}
    ]},
    {"smiles": "O=Cc1ccccc1", "note": "[Benzaldehyde]", "values": [
      {"measurement": "net action potential response", "setting": "[1]", "result": "21.3 ± 15"},
      {"measurement": "net action potential response", "setting": "[2]", "result": "-4 ± 2"},
      {"measurement": "net action potential response", "setting": "[3]", "result": 4},
      {"measurement": "net action potential response", "setting": "[4]", "result": "2 ± 2"}
    ]}
  ]
}
